What was measured:
[1] = system: Vero E6 infected with SARS-CoV-2; experiment: morphology score (similarity to uninfected cells); higher = more like uninfected cells; details: 24 h
[2] = system: Vero E6 infected with SARS-CoV-2; experiment: SARS-CoV-2 infection rate relative to infected DMSO; higher = more infection, active = 60 or less; details: 24 h

Compound | morphology score [1] | SARS-CoV-2 infection rate [2]
CCN(CCO)CCCC(C)Nc1ccnc2cc(Cl)ccc12 (stereo not drawn) [hydroxychloroquine] (10 µM) | 0.362 | 88% (inactive)
CC(C)OC(=O)N1CCC(Oc2ncnc3c2cnn3-c2ccc(S(C)(=O)=O)cc2F)CC1 (10 µM) | 0.0759 | 98% (inactive)
CCN(CC)Cc1cc(Nc2ccnc3cc(Cl)ccc23)ccc1O [amodiaquine] (10 µM) | 0.839 | 17.5% (active)
COc1ccc(CCN)cc1OC [homoveratrylamine] (10 µM) | -0.0152 | 118% (inactive)

From the supplement of paper PMC13380429
